Bioassay records (PubChem BioAssay)
An excerpt weighted towards active compounds, which were near 0.85% of everything screened.
GRP78 ERSR act: ER stress response induction in glioma | U87-MG GRP78 promoter luciferase reporter, 16 h | Potency, µM, usual class: activators | hit rate 0.02% among 420,000; also: series mostly up to about 76 µM; nearly all actives have a fitted effect of over 35% in size
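ERSR induction read as luciferase luminescence (Bright-Glo, 10 min at room temperature) in stably transfected human U87-MG glioma cells exposed to compounds for 16 h, using GRP78 as sensor.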
Mm-Cpn inhibitor: M. maripaludis TRiC chaperonin inhibition. purified Mm-Cpn ATPase, ADP Transcreener TR-FRET. Potency, µM (highest dose often 76.9 µM), usual class: inhibitors. hit rate 0.031% among 330,000; also: nearly all actives have a fitted effect of over 80% in size
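Compound-treated chaperonin, 25 nM final, turns over 10 uM ATP at 37°C for 30 min following a 10 min preincubation; ADP generated competes with ADP-d2 for Eu-cryptate antibody, lowering FRET.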
GLS inh: inhibitors of human glutaminase (GLS); hit rate 0.21% among 410,000; GLS enzymatic activity, qHTS titration; O94925; Potency, µM (titrated, usually from 45.5 µM), actives largely listed as inhibitors; AID 624170
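hKGA; 45 mM KH2PO4 pH 8.2 + 0.02% Tween-20; cpd via pin tool; 1 mM Gln soln; GluOx/HRP/Amplex Red; RT 30 min; fluor. t0 & final.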
mIDH1 inhibitor: blocks human mutant IDH1 R132H enzyme | hit rate 0.093% among 390,000 | IDH1-R132H enzyme, NADPH consumption, diaphorase/resazurin fluorescence | O75874 | Potency, µM (highest dose often 76.6 µM), usual class: inhibitors; also: nearly all actives have a fitted effect of over 65% in size
Target sequence (O75874 whole entry R132H, stated change not applied): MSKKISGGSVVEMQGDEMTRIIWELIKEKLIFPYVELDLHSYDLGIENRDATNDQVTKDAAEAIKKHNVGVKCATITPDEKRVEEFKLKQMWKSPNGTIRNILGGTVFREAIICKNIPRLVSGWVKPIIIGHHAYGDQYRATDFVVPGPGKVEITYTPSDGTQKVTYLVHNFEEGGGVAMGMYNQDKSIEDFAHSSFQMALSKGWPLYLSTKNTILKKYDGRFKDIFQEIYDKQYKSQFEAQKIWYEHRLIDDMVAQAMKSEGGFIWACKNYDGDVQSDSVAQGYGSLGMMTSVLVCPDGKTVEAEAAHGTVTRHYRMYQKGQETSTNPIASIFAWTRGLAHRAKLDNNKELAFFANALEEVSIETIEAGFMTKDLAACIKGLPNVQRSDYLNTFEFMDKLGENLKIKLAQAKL
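IDH1-R132H (0.5 ug/mL) preincubated 30 min with compound, then NADPH (0.016 mM) and alpha-KG (2 mM) added; 80 min at RT, pH 7.5. Remaining NADPH coupled via diaphorase/resazurin to fluorescence (540/590 nm); concentration-response curves normalized to no-enzyme control.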
CCT modulator: cytosolic chaperonin activity modulation. AID 651819. hit rate 0.3% among 360,000. purified chaperonin ATPase assay, HTRF ADP detection, 30 min. activity change, % (test concentration not listed), hits read low; in the data active = activity change below about -30%
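We incubate TRiC, 40 or 20 nM final, with library compounds at 76 uM and 10 uM ATP for 30 min at 37 °C. ADP formed is detected with Transcreener HTRF reagents after 30 min at room temperature.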
Akt phos inh: inhibitors of Akt phosphorylation | AID 651550 | Neuro2A IGF-stimulated pAkt S473 HTRF, 20 min; stronger effect = lower value | hit rate 0.32% among 360,000 | activity change, % for hits at 50 µM; in the data active = activity change below about -80%; inconclusive = mostly about -51% to -80%
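Neuro2A cells (4,500/well, DMEM with 0.5% FBS) were treated with compound at a single 50 µM final concentration, stimulated with 6 nM IGF for 20 min at 37 °C, and lysed. Phospho-Akt Ser473 was read by HTRF as 665/615 ratio ×10^4.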
Each line names hits and unclear results; the compound was inactive in the other large screens. Unless noted, calls follow the shape of the dose curve; as a rule, active = well fitted curve in the direction sought with a large enough effect; inconclusive = small, poorly fitted or top-dose-only effect, or another doubt; inactive = no such curve, though single readings can be large; an effect the other way counts as inactive or inconclusive.

O=C(O)c1ccc(N2CCCCC2)cc1O	none
COc1ccc(NC2=NCCC(=O)N2Cc2cccs2)cc1	GLS inh inconclusive, Akt phos inh -111%
O=[N+]([O-])c1ccc(C(=S)N2CCN(c3ccc(F)cc3)CC2)cc1	GLS inh 16µM
O=C(COc1ccccc1)NCC1COc2ccccc2O1 (configuration not stated)	none
O=C(CCCN1C(=O)C(c2ccccc2)Oc2cccnc21)NCc1ccccc1Cl (configuration not stated)	none
CCCCNC(=O)CCCCCNS(=O)(=O)c1ccc(OC)cc1	CCT modulator -41
CCC(=O)Nc1ccccc1C(=O)OCC(=O)c1cccc2ccccc12	Akt phos inh -118%
CNc1cc(CS(=O)c2ccccc2)nc(-c2ccccc2)n1 (configuration not stated)	Akt phos inh -123%
CC(C)(C)c1ccc(OCC(O)CN2CCc3ccccc3C2)cc1 (configuration not stated)	CCT modulator -57 (no result: Mm-Cpn inhibitor)
Cc1ccc(CNc2ncnc3sc(C(=O)N4CCC(N5CCCC(O)C5)CC4)c(C)c23)o1 (configuration not stated)	none (no result: Mm-Cpn inhibitor, GLS inh, mIDH1 inhibitor, CCT modulator, Akt phos inh)
Cc1cc(C)cc(CN2CCOc3ccc(CN4CCC(O)(c5cccnc5)CC4)cc3C2)c1	none (no result: Mm-Cpn inhibitor, GLS inh, mIDH1 inhibitor, CCT modulator, Akt phos inh)
Cc1nc(N2CCN(Cc3ccccc3)CC2)nc2c1C(=O)CC(C)C2 (configuration not stated)	Akt phos inh -110%
CC(=O)Nc1cc(C(=O)N2CCN(C(=O)c3ccco3)CC2)cc2ncn(CCc3ccccn3)c12	none (no result: Mm-Cpn inhibitor, GLS inh, mIDH1 inhibitor, CCT modulator, Akt phos inh)
Cc1ccc(NS(=O)(=O)c2ccc(C(=O)N3CC(C)CC(C)C3)cc2)cc1 (configuration not stated)	GRP78 ERSR act 40µM
COc1ccccc1N1CC(C)(C)C(=O)N(C(=O)c2ccc(C)cc2)C1=S	GRP78 ERSR act 25µM, GLS inh inconclusive
COc1ccc(-c2csc3nc(-c4cccnc4)nc(N4CCC(C(N)=O)CC4)c23)cc1OC	Mm-Cpn inhibitor inconclusive, mIDH1 inhibitor inconclusive
COc1cccc(C=Nc2cc(C)cc(C)c2)c1O	none
COc1ccc(O)c(CN2CCC3(CC2)c2ccccc2[C@@H](NC(=O)c2cccc(F)c2)[C@@H]3OC)c1	none (no result: Mm-Cpn inhibitor, GLS inh, mIDH1 inhibitor, CCT modulator, Akt phos inh)
Cc1nnc(SCc2cccs2)[nH]c1=O	none
Cc1ccc2c(c1)cc(CN(C)Cc1nc(C)cs1)c(=O)n2C	none (no result: Mm-Cpn inhibitor, GLS inh, mIDH1 inhibitor, CCT modulator, Akt phos inh)
O=C(O)c1ccc(-n2cccc2/C=C2/NC(=O)N(c3cccc(Cl)c3)C2=O)cc1	GLS inh inconclusive
Cc1ccc(CNC(=O)CCS(=O)(=O)c2ccc(Cl)cc2)cc1	none
CC(NC(=O)c1cccnc1)c1nnc2n1CCN(Cc1ccc(-c3ccccc3)cc1)CC2 (configuration not stated)	none (no result: Mm-Cpn inhibitor, GLS inh, mIDH1 inhibitor, CCT modulator, Akt phos inh)
Cc1nonc1NC(=O)CSc1nc2cc(Cl)ccc2c2c1CCCC2	Akt phos inh -94%
Cc1cnc(-n2ncc(C(=O)NCC3CCCN(C)C3)c2C)nc1-c1cccs1 (configuration not stated)	none (no result: Mm-Cpn inhibitor, GLS inh, mIDH1 inhibitor, CCT modulator, Akt phos inh)
CN(C)C(CNC(=O)c1cccc(S(=O)(=O)N2CCN(c3ccccc3)CC2)c1)c1ccccc1 (configuration not stated)	CCT modulator -46 (no result: Mm-Cpn inhibitor)
O=C(Nc1c(F)cc(F)cc1Br)c1ccco1	CCT modulator -101
Cc1cc(C)c(C#N)c(SCCS(=O)(=O)Cc2ccc(Cl)cc2)n1	Akt phos inh -91%
O=C(O)CCC(=O)NNc1nc2ccccc2nc1-c1ccccc1	GLS inh 11µM
CCOC(=O)c1c(-c2ccccc2)nc2c(C)cccn12	CCT modulator -119
O=C(Oc1cccc2cccnc12)c1ccc(Br)o1	none
O=C(COC(=O)c1cc(-c2ccccc2Cl)nc2ccccc12)Nc1ncc(C(F)(F)F)cc1Cl	none
COc1cc(C(C#N)N2CCC(c3ccccc3)=N2)ccc1O (configuration not stated)	GRP78 ERSR act inconclusive, GLS inh 10µM
COc1ccc(CCn2c(C)cc3c(c2=O)C(c2ccncc2)C(C#N)=C(N)O3)cc1OC (configuration not stated)	CCT modulator -36
CS(=O)(=O)Nc1cc(C(=O)N2CCNC(=O)C2)c2c(c1)ncn2CCc1ccccc1	none (no result: Mm-Cpn inhibitor, GLS inh, mIDH1 inhibitor, CCT modulator, Akt phos inh)
COc1cc(-c2cc(C)c3cccc(OC)c3n2)cc2c1OCCN(C(=O)CCn1ccc(C)n1)C2	none (no result: Mm-Cpn inhibitor, GLS inh, mIDH1 inhibitor, CCT modulator, Akt phos inh)
